This is part of a sample that, as a whole, favours compounds with a hit. Of some 83,000 tested, about 20% had one in any assay.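 Cells were grown in 96-well plates and exposed to the test compound at a single concentration for 48 hours; results are reported as percent growth, with values below 10 considered active.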 A number with no mark means an inactive call. The source made the active and inactive calls.
Columns and labels:
Experiment in all cases: NCI-60 one-dose screen, 48 h (100 = growth as untreated, 0 = no growth, -100 = all killed)
Conditions in all cases: 10 µM
BT-549 breast = system: BT-549 breast
MDA-MB-435 melanoma = system: MDA-MB-435 melanoma
SW-620 colon = system: SW-620 colon
MCF7 breast = system: MCF7 breast
HCT-116 colon = system: HCT-116 colon
HCC-2998 colon = system: HCC-2998 colon
KM12 colon = system: KM12 colon

Row | Compound | growth (BT-549 breast) | growth (MDA-MB-435 melanoma) | growth (SW-620 colon) | growth (MCF7 breast) | growth (HCT-116 colon) | growth (HCC-2998 colon) | growth (KM12 colon)
1 | CCN(CC)CCOc1nc2ccccc2c2c1-c1ccc(OC)cc1C2=O | 60.8% | -6.62% (active) | -13.3% (active) | 0.376% (active) | -93% (active) | 14.8% | -45.2% (active)
2 | CCCCOC(=O)Oc1ccc(C(=O)Oc2ccc(OCC)cc2)cc1 | 85.9% | 93.4% | 110% | 123% | 98.2% | 102% | 94.8%
3 | COc1ccc(N=C2C(=Nc3ccc(OC)cc3)N(c3ccc(N(C)C)cc3)C(=S)N2c2ccc(OC)cc2)cc1 | 75.1% | 86.5% | 94.7% | 84.9% | 81.6% | 105% | 86.8%
4 | Cc1ccc(-c2nc(/C=C3/C(=O)N(C)c4ccc(F)cc43)c3ccccn23)cc1 | 99.9% | 111% | 105% | 78.6% | 89.3% | 104% | 101%
5 | O=C(/C(=C/c1ccccc1)CN1CCCCC1)c1ccccc1 | -56.6% (active) | 6.16% (active) | 0.239% (active) | -22% (active) | -87.4% (active) | -91% (active) | -75.8% (active)
6 | N#Cc1ncc(Br)c(NC2CCCCCC2)n1 | 98.4% | 103% | 113% | 92.1% | 104% | 111% | 113%
7 | C=C1c2c(C)nn(-c3ccc(OC)cc3)c2N(C)C23C[C@@H]1C1(C)c4c(C)nn(-c5ccc(OC)cc5)c4N(C)C(C)(C[C@H]12)C3 (some centres undefined) | 32.9% | 34% | 31.4% | 20.8% | 16.7% | 34.9% | 28.6%
8 | CN(C)CCN1C(=O)c2cccc3c(-c4ccc5ncn(C6CCCCC6)c5c4)ccc(c23)C1=O | 56.5% | 39.9% | 21.4% | 12.1% | 8.6% (active) | 39.8% | 24.8%
9 | C=C(Cl)[C@@](Cl)(CBr)CC[C@@H](Br)C(C)(C)Cl | 78.6% | -24.2% (active) | -61.7% (active) | -51.7% (active) | -94.6% (active) | -96.9% (active) | -94.2% (active)
10 | COc1cccc(-c2cc(-c3cccc(NS(C)(=O)=O)c3)nc(N)c2C#N)c1O | 58.1% | -20.8% (active) | 37.4% | 19.1% | 24.7% | -25.3% (active) | 23.1%
11 | COC(=O)C(=C\c1ccc2c(c1)OCO2)/C(=C/c1ccc2c(c1)OCO2)C(=O)OC | 95.5% | 104% | 110% | 96.9% | 92.9% | 94.6% | 102%
12 | Cc1cccc(C)c1NC(=O)c1sc2nc3c(cc2c1N)C(=O)CCC3 | 90.7% | 13% | 72.2% | 54.6% | 90.6% | 72.5% | 56.3%
13 | NC(=O)CC1(c2ccccc2)CCCCC1 | 102% | 109% | 108% | 96.4% | 95.6% | 102% | 101%
14 | CCN(CC)CCC(CNc1c(C)cnc2cc(Cl)ccc12)c1ccc(Cl)c(Cl)c1 (centres undefined) | 75.1% | 0.88% (active) | 46.2% | 27.4% | 21.7% | -18.2% (active) | 71.3%
15 | CS(=O)(=O)Nc1ccc(Nc2c3ccccc3nc3cc([N+](=O)[O-])ccc23)cc1 | 32.5% | 39.7% | 7.02% (active) | 2.38% (active) | 4.91% (active) | 32.3% | -35.7% (active)
16 | Cc1cc(C)c2c(n1)sc1c(Nc3ccc(Cl)cc3)ncnc12 | 29.8% | 27.3% | 34% | 16.5% | 15.1% | 54.4% | 43.1%
17 | CCOCC(=O)C(C#N)c1ccc(Cl)c(Cl)c1 (centres undefined) | 104% | 92.8% | 102% | 92.2% | 105% | 106% | 107%
18 | CN1CCCNc2c(c(=O)c2=O)NCCCN(C)CCCNc2c(c(=O)c2=O)NCCCN(C)CCCNc2c(c(=O)c2=O)NCCCN(C)CCCNc2c(c(=O)c2=O)NCCCN(C)CCCNc2c(c(=O)c2=O)NCCCN(C)CCCNc2c(c(=O)c2=O)NCCCN(C)CCCNc2c(c(=O)c2=O)NCCC1 | 67.1% | 21.1% | 41% | 74.1% | 59.2% | 70.6% | 34.9%
19 | CCN1CCC2(CC1)OC(c1ccccc1)C(c1ccccc1)O2 (centres undefined) | 110% | 114% | 102% | 99.6% | 95.1% | 113% | 115%
20 | CCCCCCCCCCCCC1C/C=C\CCCC(=O)O1 (centres undefined) | 127% | 105% | 104% | 91.7% | 105% | 129% | 112%
21 | COc1ccc(-c2nn(-c3cccc(NC(=O)c4ccc5c(c4)OCCO5)c3)cc2-c2ccncc2)cc1Cl | 34.2% | -61.8% (active) | 18.3% | 2.05% (active) | 15.3% | 46.5% | 9.37% (active)
22 | CCOC(=O)CCC(NC(=O)c1ccc(N)cc1)C(=O)OCC (centres undefined) | 44.8% | 117% | 107% | 103% | 106% | 105% | 106%
